# Measured values published in PubChem BioAssay (Tox21).
# “And” between values parts separate entries of the source, which are not always exact repeats. Equal entries are not always repeated. Records with an inconclusive call do not appear. A number with no mark means an inactive call. The source made the active and inactive calls. Calls follow the shape of the dose curve; as a rule, active = well fitted cell-killing curve with a large enough effect in the repeat runs; inconclusive = weak or mixed curves, or effect the other way; inactive = no such curve, though single readings can be large or run the other way.
# Assay: qHTS assay to identify small molecule agonists of the vitamin D receptor (VDR) signaling pathway - cell viability counter screen (AID 743224); also: nearly all actives have a fitted effect of over 50% in size
# Conditions: VDR-bla HEK293T viability, CellTiter-Glo luminescence, 16 h; series mostly up to 62.6 µM; activity change, negative = cytotoxicity: at the top concentration
# From the text: U.S. Tox21 Program National Center for Advancing Translational Sciences [NCATS] NIH Chemical Genomics Center [NCGC] U.S. Environmental Protection Agency [EPA] National Institutes of Environmental Health Sciences [NIEHS] National Toxicology Program [NTP] U.S. Food and Drug Administration [FDA] Tox21 Assay Overview: The vitamin D receptor (VDR), a member of nuclear hormone receptor superfamily, plays a critical role in calcium homeostasis and bone metabolism. It is also involved in cell differentiation and growth, and thrombogenicity. […] The cytotoxicity of the Tox21 compound library against the VDR-bla cell line was tested in parallel by measuring the cell viability using CellTiter-Glo assay (Promega, Madison, WI) in the same wells.
# Tox21 Assay Protocol Summary: VDR-bla cells were dispensed at 2,000 cells/6 uL/well into black wall/clear-bottom 1536-well plates using a Multidrop Combi (Thermo Fisher Scientific, Waltham, MA) dispenser. After the assay plates were incubated at a 37C and 5% CO2 for 4 h, 23 nL of compounds dissolved in DMSO, positive controls or DMSO only was transferred to the assay plate by a Pintool station (Kalypsys, San Diego, CA). The plates were incubated at 37C and 5% CO2 for 16 h. After 1 uL of LiveBLAzerTM B/G FRET substrate was added using a Bioraptr Flying Reagent Dispenser (FRD) workstation (Beckman Coulter, Indianapolis, IN, USA), the plates were incubated at room temperature for 2 h, and fluorescence intensity was measured by an Envision plate reader (PerkinElmer, Shelton, CT). For cell viability readout that measures cytotoxicity, 3 ul/well of CellTiter-Glo reagent was added into the assay plates using a FRD. After 30 min incubation at room temperature, the luminescence intensity in the plates was measured using a ViewLux (PerkinElmer) plate reader.
# % is scaled to controls: 0 for no effect and ±100 for the full control effect; potency is read from the fitted curve at half-maximal effect.
Structure (SMILES),"activity change, negative = cytotoxicity",Potency
C1CC(COCC2CO2)CCC1COCC1CO1 (stereo not given),0.497%,–
COC(=O)C1=C(C)NC(C)=C(C(=O)OCCCN2CCC(c3ccccc3)(c3ccccc3)CC2)C1c1cccc([N+](=O)[O-])c1 (stereo not given),–,26.6 µM (active)
O=C(O)CCn1c2c(c3ccccc31)C[C@H](NS(=O)(=O)c1ccc(F)cc1)CC2,5.91%,–
CCC(=O)OCCc1ccccc1,–,41.8 µM (active)
O=C(NO)c1ccccc1,-31.2% [at 81.1 µM],–
CCN=C1C=CC(=C(c2ccc(N(CC)CC)cc2)c2ccc(N(CC)CC)cc2)c2ccccc21,–,4.87 µM (active)
Nc1cc(Cl)c([N+](=O)[O-])cc1O,-2.48%,–
CCCCCCCCCCCC(=O)N(CC)CC,0.803%,–
CCN=c1cc2oc3cc(NCC)c(C)cc3c(-c3ccccc3C(=O)OCC)c-2cc1C,–,27.4 µM (active) and 24.5 µM (active)
CCCCOC(=O)C(C)CC (stereo not given),–,24.5 µM (active)
CC=O,–,22.9 µM (active)
CO[C@H]1C=CO[C@@]2(C)Oc3c(C)c(O)c4c(O)c(cc(O)c4c3C2=O)NC(=O)/C(C)=C\C=C/[C@H](C)[C@H](O)[C@@H](C)[C@@H](O)[C@@H](C)[C@H](OC(C)=O)[C@@H]1C,-16.8% [at 81.1 µM],–
c1ccc(Sc2ccccc2)cc1,–,49 µM (active)
NC(=O)c1nc(-c2cccc(-c3cc(F)ccc3OCC(F)(F)C(F)(F)F)c2)n[nH]1,–,43.6 µM (active)
COC(=O)CC(C)CCC=C(C)C (stereo not given),-16.6%,–
CCCCCCCCCCCCCCNCCO,-29.4%,–
N#CSCSc1nc2ccccc2s1,–,12.3 µM (active)
Cc1ccc(-n2[nH]c(C)c(N=Nc3cccc(-c4cccc(C(=O)O)c4)c3O)c2=O)cc1C,-16.8%,–
C=CC(C)(CCC=C(C)C)OC(=O)/C=C/c1ccccc1 (stereo not given),–,38.9 µM (active)
ClC/C=C\CCl,10.4% [at 81.1 µM],–

Structure (SMILES),"activity change, negative = cytotoxicity",Potency
COCC(=O)O[C@]1(CCN(C)CCCc2nc3ccccc3[nH]2)CCc2cc(F)ccc2[C@@H]1C(C)C,–,26.6 µM (active)
C=C1C(C)(C)[C@@]2(Cl)C(Cl)[C@]1(Cl)C(Cl)(Cl)C2(Cl)Cl (stereo not given in full),–,38.2 µM (active)
O=C(Oc1ccccc1)c1cccc(C(=O)Oc2ccccc2)c1,-12.7% [at 81.1 µM],–
O=C(c1ccccc1)c1cc(Cl)ccc1O,-24.1%,–
CC(NCCC(c1ccccc1)c1ccccc1)c1ccccc1 (stereo not given),–,23.7 µM (active)
C=CCCCCCCC=C,–,49.1 µM (active)
C[Si](C)(C)Cl,-0.219%,–
CN(C)c1ccc(N=NS(=O)(=O)O)cc1,-33.4% [at 81.1 µM],–
CCN(CC)CCOC(=O)C1(C2CCCCC2)CCCCC1,-26.6%,–
O=C(O)c1cccc(Cl)n1,–,24.5 µM (active)
COC(=O)NCCC[Si](OC)(OC)OC,–,49 µM (active)
CC(=O)OC(OC(C)=O)c1ccc([N+](=O)[O-])o1,–,44.4 µM (active)
CN(Cc1cc(Br)cc(Br)c1N)C1CCCCC1,–,26.6 µM (active)
O=S(=O)(O)CCCN1CCOCC1,2.14%,–
CC(C)N=C(N)/N=C(\N)Nc1ccc(Cl)cc1,-11%,–
COC(=O)[C@]1(C)CCC[C@@]2(C)[C@H]1CC=C1C=C(C(C)C)CC[C@@H]12,0.859%,–
Clc1ccc(C(Cn2ccnc2)OCc2c(Cl)cccc2Cl)c(Cl)c1 (stereo not given),–,33.5 µM (active)
Nc1ncnc2c1ncn2[C@@H]1O[C@H](COP(=O)(O)O)[C@@H](O)[C@H]1O,–,10.6 µM (active)
CCCCCCCC/C=C\CCCCCCCC(=O)N(C)CC(=O)O,–,49 µM (active)
O[C@@H](c1cc(C(F)(F)F)nc2c(C(F)(F)F)cccc12)[C@H]1CCCCN1,–,21.1 µM (active)
